Experimental data reported in ChEMBL document CHEMBL1157539, “Thousands of chemical starting points for antimalarial lead identification” (Nature, 2010).

Columns and labels:
Assay type in all cases: functional
Plasmodium falciparum [1] = experiment: GSK_TCMDC: Inhibition of Plasmodium falciparum 3D7 in whole red blood cells, using parasite LDH activity as an index of growth. Test compounds present at 2uM
Plasmodium falciparum [2] = experiment: GSK_TCMDC: Inhibition of Plasmodium falciparum Dd2 in whole red blood cells, using parasite LDH activity as an index of growth. Test compounds present at 2uM
HepG2 = experiment: GSK_TCMDC: Percent inhibition of human HepG2 cell line. Test compounds present at 10uM.

| Compound | Inhibition (Plasmodium falciparum [1]) [%] | Inhibition (Plasmodium falciparum [2]) [%] | Inhibition (HepG2) [%] |
| --- | --- | --- | --- |
| Oc1ccc2nc(NCCCc3ccccc3)nc(NCCc3ccccc3)c2c1 | 99 | 88 | 31 |
| CCN(CC)CCNc1ccnc2[nH]c3ccc(C)cc3c12 | 100 | 81 | 9 |
| COC(=O)c1ccc(OCC(O)CO)cc1O (stereo not drawn) | 100 | 23 | 4 |
| COc1cc2nc(NCCN3CCOCC3)n3nc(-c4ccccc4)nc3c2cc1OC | 96 | 98 | 15 |
| CN(c1ccccc1)c1ccnc(NC(=N)Nc2ccc(Cl)cc2)n1 | 87 | 6 | 30 |
| O=C(O)C(F)(F)F.O=S(=O)(NCCN1CCCC1)c1ccc(-c2ccc(CNCc3ccsc3)cc2)s1 | 99 | 40 | 31 |
| Cc1ccc(O)cc1Nc1ccnc2cc(-c3nccs3)ccc12.Cl | 100 | 83 | 63 |
| CC(C)N1CCN(c2ccc(OCCCCN3CCN(c4cccc(Cl)c4Cl)CC3)cc2Cl)CC1.Cl | 89 | 34 | 63 |
| NCCCNc1nc(Nc2cccc(C(N)=O)c2)c2c(=O)[nH]ccc2n1.O=C(O)C(F)(F)F | 99 | 49 | 9 |
| O=C(O)C(F)(F)F.O=[N+]([O-])c1cnc(Nc2ccccc2O)nc1Nc1ccccc1O | 98 | 80 | 24 |
| O=C(O)C(F)(F)F.c1ccc2[nH]c(-c3ccc(-c4ccc(CN5CCN(c6ccncc6)CC5)cc4)cc3)nc2c1 | 100 | 100 | 48 |
| COc1cc(F)c2nccc([C@@H](O)CN3CCC(NCc4cc5c(cc4F)OCCO5)CC3)c2c1 | 99 | 45 | 23 |
| CCCC1(NC[C@@H](O)[C@H](Cc2ccccc2)NC(=O)c2cc(NCC)cc(N3CCCCS3(=O)=O)c2)CCC1.Cl | 100 | 86 | 0 |
| O=C(/C=C/c1ccc(Cl)c(Cl)c1)NCCCCCN1CCCC(CCCNC(=O)Nc2ccc(C(F)(F)F)cc2)C1 (stereo not drawn) | 100 | 48 | 58 |
| CCNc1cc(C(=O)N[C@@H](Cc2ccccc2)[C@H](O)CNCCc2cccc3ccccc23)cc(N2CCCC2=O)c1.O=CO | 86 | 39 | 12 |
| O=C(Cn1c(=O)oc2ccccc21)N1CCC(n2c(=O)n(CCCN3CCOCC3)c3ccccc32)CC1 | 99 | 100 | 11 |
| C(=Cc1nc2ccccc2s1)c1ccc2c(c1)OCCO2.Cl | 98 | 96 | 13 |
| CN1CCN(C(C(=O)NCc2cc(Cl)cc(Cl)c2)c2ccc(NC(=O)Nc3ccccc3)cc2)CC1.O=C(O)C(F)(F)F (stereo not drawn) | 98 | 43 | 23 |
| CCOC(=O)c1ccc(NC(=O)Nc2ccc(Cn3ncc(N4CCCNCC4)c(Cl)c3=O)cc2)cc1.O=C(O)C(F)(F)F | 88 | 58 | 2 |
| COC(=O)c1cccc(C#CCCOCCCCCCNC[C@H](O)c2cc(Cl)c(N)c(Cl)c2)c1 | 97 | 88 | 12 |
| O=C(/C=C/c1ccc(Cl)c(Cl)c1)NCCCCCCN1CCN(C(=O)Nc2cc(Cl)nc(Cl)c2)CC1 | 100 | 0 | 15 |

| Compound | Inhibition (Plasmodium falciparum [1]) [%] | Inhibition (Plasmodium falciparum [2]) [%] | Inhibition (HepG2) [%] |
| --- | --- | --- | --- |
| O=C(Nc1ccc(-c2nc3ccccc3[nH]2)cc1)c1ccc(S(=O)(=O)N2CCc3ccccc32)cc1 | 100 | 34 | 32 |
| O=C(Nc1ccc(Cl)c(C(F)(F)F)c1)NC1CCN(CCCCCNC(=O)C2CC2c2ccc(Cl)c(Cl)c2)CC1 (stereo not drawn) | 100 | 41 | 79 |
| CCCCN(CCCC)CC(O)c1cc(-c2ccc(Cl)cc2)nc2c(Cl)cc(Cl)cc12.Cl (stereo not drawn) | 97 | 97 | 0 |
| CN(C)c1cccc(-c2cnc3ccc(NCc4cccc(Cl)c4)nn23)c1 | 99 | 98 | 11 |
| COc1ccccc1CNc1ncc(-c2ccsc2)c(-c2nccs2)n1 | 91 | 84 | 14 |
| Br.COc1cc(OCCCCCCON2C(=N)N=C(N)NC2(C)C)cc(OC)c1OC | 94 | 93 | 41 |
| N#Cc1ccc(CNCCCCCCCNCc2ccc(-c3ccccc3)cc2)cc1 | 87 | 10 | 19 |
| CC1(C)C(=O)Nc2ccc3c(c21)CC1SC(=O)NN=C31 (stereo not drawn) | 96 | 92 | 6 |
| Cc1nc(N)nc(N)c1-c1ccc(Cl)c(Cl)c1 [METOPRINE] | 95 | 0 | 66 |
| CCCc1cc(N2CCC(N(CC)CC)C2)nc(Nc2ccc(OC)cc2)n1 (stereo not drawn) | 90 | 4 | 9 |
| Cc1ccccc1C1CCN(C2CCC(NC(=O)c3ccc(-c4cccc(C(F)(F)F)c4)o3)CC2)CC1 (stereo not drawn) | 99 | 100 | 56 |
| COc1ccc2nccc(N(C)CC3(O)CCC(NCc4ccc5c(n4)NC(=O)CS5)CC3)c2n1.Cl (stereo not drawn) | 98 | 23 | 1 |
| COc1cc2c(cc1OCCN1CCC(N3CCCC3)CC1)N(C(=O)/C=C/c1ccccc1Cl)CC2.Cl | 100 | 68 | 38 |
| Br.CC1(C)NC(N)=NC(=N)N1OCCCOc1ccc([N+](=O)[O-])cc1 | 94 | 80 | 68 |
| O=C(N[C@@H](CC1CCCCC1)C(=O)NCCN1CCCCC1)c1ccc(O)c(-c2cccc(C(F)(F)F)c2)c1 | 99 | 97 | 0 |
| O=C(/C=C/c1cccs1)NCC(NCCCNc1cc(=O)c2ccccc2[nH]1)c1cc(Br)cc(Br)c1 (stereo not drawn) | 100 | 58 | 0 |
| CNC(=O)Cc1ccc(C(=O)Nc2cccc(-c3cccc(-c4nc5cccc(C)c5[nH]4)c3)c2)cc1 | 96 | 53 | 15 |
| CCC[C@@H]([C@@H](CC1CCCCC1)C(=O)NC(C(=O)Nc1nccs1)C(CC)c1ccccc1)N(O)C=O (stereo partly drawn) | 89 | 19 | 50 |
| Cc1cccc2nc(-c3cccc(-c4ccc(NC(=O)C5CCN(C)CC5)cc4)c3)[nH]c12 | 100 | 100 | 16 |
| CN(C)CCOc1cc(O)c2c(c1)OC(C)(C)C=C2c1cccs1 | 99 | 10 | 29 |
| c1ccc(CSC2=NNC(c3ccccn3)S2)cc1 (stereo not drawn) | 80 | 65 | 6 |

| Compound | Inhibition (Plasmodium falciparum [1]) [%] | Inhibition (Plasmodium falciparum [2]) [%] | Inhibition (HepG2) [%] |
| --- | --- | --- | --- |
| Cc1cc(NC(=O)c2ccco2)ccc1OC1CCN(Cc2ccc(F)cc2)C1.O=C(O)C(F)(F)F (stereo not drawn) | 96 | 92 | 5 |
| CCCN1CCc2c(sc3nc(SCC(=O)Nc4ccc(C)cc4)n(-c4ccc(C)cc4)c(=O)c23)C1 | 92 | 71 | 0 |
| COc1ccc2ccc(OC)c(CNCCCCCCNCc3c(OC)ccc4ccc(OC)cc34)c2c1.CS(=O)(=O)O | 100 | 32 | 100 |
| Cc1cc(N2CCN(C)CC2)nc2ccc(NC(=O)c3cccc(N(C)C)c3)cc12 | 85 | 23 | 9 |
| Cc1cccc2nc(-c3cccc(-c4cccc(CNCc5ccccc5)c4)c3)[nH]c12.O=C(O)C(F)(F)F | 100 | 56 | 3 |
| COc1ccc2ncc(C#N)c(CCN3CCC(NCc4ccc5c(n4)NC(=O)CS5)CC3)c2n1.Cl | 89 | 17 | 9 |
| CC[C@H](C)CNC(=O)c1cncc(-c2cccc(CN(C)C3CCN(C)CC3)c2)c1.O=C(O)C(F)(F)F | 100 | 59 | 9 |
| CC[C@]1(C)C[C@@H](NC(=O)NC(=O)c2ccc(OC)cc2)[C@]2(C)[C@H](C)CC[C@]3(CCC(=O)[C@H]32)[C@@H](C)[C@@H]1OC(=O)NC(=O)c1ccc(OC)cc1 | 100 | 98 | 10 |
| Cc1cc(N2CCCC2)nc(Nc2ccc(NC(=O)Nc3ccccc3)cc2)n1 | 99 | 100 | 35 |
| C(=NN=c1cc(-c2ccccc2)[nH]c2ccccc12)c1cccnc1 | 87 | 13 | 23 |
| COc1cc(F)c2ncc(Cl)c(CCN3CCC(NCc4ccc5c(c4)NC(=O)CO5)CC3)c2c1.Cl | 95 | 79 | 32 |
| CCn1ccc2c(N3CCCS3(=O)=O)cc(C(=O)N[C@@H](Cc3ccccc3)[C@H](O)CNC(C)(C)c3cccc(OC)c3)cc21 | 99 | 98 | 20 |
| CCS(=O)(=O)N1CCN(c2nc(-c3ccccc3)nc(COC)c2Cc2ccccc2F)CC1 | 82 | 34 | 0 |
| Br.CC1(C)NC(N)=NC(=N)N1OCCCOc1cccc2ccccc12 | 95 | 86 | 67 |
| CN(C)c1ccc(/C=C2\S/C(=N\c3ccccc3)N(c3ccccc3)C2=O)cc1[N+](=O)[O-] | 96 | 82 | 9 |
| CCCC(=O)c1cnc2c(I)cccc2c1Nc1ccccc1C | 90 | 26 | 7 |
| COc1ccc2nccc([C@@H](O)CN3CCC(NC(=O)c4ccc(CN5CCN(c6cccc(C)c6)CC5C)cc4)CC3)c2c1 (stereo partly drawn) | 97 | 86 | 50 |
| Cc1cccc2nc(-c3ccc(-c4cccc(NC(=O)CN5CCN(C)CC5)c4)s3)[nH]c12 | 96 | 51 | 7 |
| CC(=O)Nc1cccc(CNCc2ccc(-c3cnc(N4CCCC(C)(C)C4)nc3)cc2)c1.O=CO | 93 | 75 | 10 |
